According to PubChem BioAssay (Tox21):
Records with an inconclusive call do not appear. Entries that show only a call come without a potency. Values without a mark were called inactive. Active and inactive are the calls of the source. Calls follow the shape of the full dose curve.
Potency is read from the fitted curve at half-maximal effect.

Experiment: p53 small molecule agonists, cell-based qHTS assay with rat liver microsomes: qHTS cell viability counter screen (AID 1963580); also: nearly all actives have a fitted effect of over 45% in size
Conditions: p53RE-bla HCT-116 + rat microsomes, ATP viability, 16 h; series mostly up to 66 µM
Text: National Center for Advancing Translational Sciences [NCATS]
Division of Preclinical Innovation [DPI]
U.S. Environmental Protection Agency [EPA]
National Institutes of Environmental Health Sciences [NIEHS]
National Toxicology Program [NTP]
U.S. Food and Drug Administration [FDA]
p53, a tumor suppressor protein, is activated following cellular insult, including DNA damage and other cellular stresses. The activation of p53 regulates cell fate by inducing DNA repair, cell cycle arrest, apoptosis, or cellular senescence. The activation of p53, therefore, is a good indicator of DNA damage and other cellular stresses. The CellSensor p53RE-bla HCT-116 cell line contains a stably integrated beta-lactamase reporter gene under control of the p53 response elements. The activation of the reporter gene under culture conditions can be detected by fluorescence intensity. This cell line was used to screen the Tox21 10K compound library in the condition of presence of rat liver microsomes and to identify agonists that activate the p53 signaling pathway after in vitro metabolic activation (Ooka et al., Archive of Toxicology 96:1975-1987, 2022). The cytotoxicity of the Tox21 compound library against the p53 RE-bla HCT-116 cell line was tested in parallel by measuring the intra cellular ATP content in the same wells.
Tox21 Assay Protocol Summary:
The p53RE-bla cells were dispensed at 4,000cells/3ul/well in 1536-well black-clear bottom plates. After the assay plates were incubated at 37 C, 5% CO2 incubator for 5 hours, 23 nL of compounds dissolved in DMSO, positive controls or DMSO only was transferred to the assay plate. Following compound addition, 3 uL of rat liver microsomes (Molecular Toxicology, Boone, NC) at final concentration of 0.5 mg/mL and 1uL of B-Nicotinamide adenine dinucleotide 2'-phosphate (NADPH) at final concentration of 0.5 mg/mL were transferred to the assay plate. The plates were incubated at 37 C for 16 hours. 1 uL of LiveBLAzer detection mixture was added to each well and the plates were incubated at room temperature in the dark for 2 h. Fluorescence intensity at 460 and 530 nm emission and 405 nm excitation were measured by an Envision plate reader. For cell viability readout that measures cytotoxicity, 4 ul/well of CellTiter-Glo reagent was added into the assay plates using a Flying Reagent Dispenser. After 30 min incubation at room temperature, the luminescence intensity in the plates was measured using a ViewLux plate reader.
With `CC(=O)c1cccnc1` the Potency was “inactive”. Compound `C/C(=C(\CCOP(=O)(O)O)SC(=O)c1ccccc1)N(C=O)Cc1cnc(C)nc1N` has an activity change, negative = cytotoxicity of 1.33% [at 5.99 µM]. With `CO[C@@H]1[C@@H](OC(N)=O)[C@@H](O)[C@H](Oc2ccc3c(O)c(NC(=O)c4ccc(O)c(CC=C(C)C)c4)c(=O)oc3c2C)OC1(C)C` the Potency was “inactive”. In the case of `O=C(NCCCN1CCOCC1)c1ccc(Cl)cc1`, the Potency is reported as “inactive”. With `C=CC(C)(C)O` the Potency was “inactive”. With `CC(C)CCOC(=O)CC(C)C` the Potency was “inactive”. With `O=C(OCc1ccccc1)C(=O)OCc1ccccc1` the Potency was “inactive”. For `CC(C)=CC(=O)C=C(C)C`, the Potency was “inactive”. For `CCCC(=O)OC(=O)CCC`, the Potency was “inactive”. With `CCC(=O)CC(C)CC` (stereo not given) the activity change, negative = cytotoxicity was 1.72% [at 0.249 µM]. For `CN1CCN(C2=Nc3ccccc3Sc3ccc(Cl)cc32)CC1`, the Potency was “inactive”. For `CCCCCCOC(=O)CCC`, the Potency was “inactive”. For `C[Si](NC1CCCCC1)(NC1CCCCC1)NC1CCCCC1`, the Potency was “inactive”. In the case of `O=C(O)c1cc(Cl)cc([N+](=O)[O-])c1Cl`, the Potency is reported as “inactive”. For `COC(=O)C(C)O` (stereo not given), the Potency was “inactive”. With `CC(N)C(=O)OC(C)(C)Cc1ccc(Cl)cc1` (stereo not given) the Potency was “inactive”. With `CCCCCCCCCCCC(C)=O` the Potency was “inactive”. For `NS(=O)(=O)c1ccc(Cl)c(S(N)(=O)=O)c1`, the Potency was “inactive”. In the case of `O=C1C=CCCC1`, the Potency is reported as “inactive”. With `Oc1ccc(Cl)c2cccnc12` the Potency was “inactive”. In the case of `COc1ncnc(NS(=O)(=O)c2ccc(N)cc2)c1OC`, the Potency is reported as “inactive”. With `S=C1NC=NC2N=CNC12` (stereo not given) the Potency was “inactive”. In the case of `O=C(NC(Cc1cc(=O)[nH]c2ccccc12)C(=O)O)c1ccc(Cl)cc1` (stereo not given), the Potency is reported as “inactive”. In the case of `C[C@H](CCC(=O)O)[C@H]1CC[C@H]2[C@@H]3[C@H](O)C[C@@H]4C[C@H](O)CC[C@]4(C)[C@H]3C[C@H](O)[C@]12C`, the Potency is reported as “inactive”. With `COCCCCCCCCOCCC[Si](C)(O[Si](C)(C)C)O[Si](C)(C)C` the Potency was “inactive”. In the case of `CC(C)(O)c1ccc(CNC(=O)c2cccnc2Oc2ccc(F)cc2)cc1`, the Potency is reported as “inactive”. In the case of `CN(C)CCC[C@@]1(c2ccc(F)cc2)OCc2cc(C#N)ccc21`, the Potency is reported as “inactive”. For `C=CC(=O)OCC(O)COc1ccccc1` (stereo not given), the Potency was “inactive”. With `O=C1OC(O)C(C(Cl)Cl)=C1Cl` (stereo not given) the Potency was “inactive”. In the case of `CCc1ccc(C(=O)C(C)CN2CCCCC2)cc1` (stereo not given), the Potency is reported as “inactive”. For `NC[C@H]1O[C@H](O[C@H]2[C@H](O[C@@H]3O[C@H](CO)[C@@H](O)[C@H]3O)C(O)[C@H](N)C[C@@H]2N)[C@H](N)[C@@H](O)[C@@H]1O` (stereo not given in full), the activity change, negative = cytotoxicity was 1.61% [at 5.99 µM]. In the case of `CCC1CO1` (stereo not given), the Potency is reported as “inactive”. For `CN(C(=O)CCCOc1ccc2[nH]c(=O)ccc2c1)C1CCCCC1`, the Potency was “inactive”. In the case of `CC1=C(C(=O)OC(C)C)C(c2cccc([N+](=O)[O-])c2)C(C(=O)OC2CN(C(c3ccccc3)c3ccccc3)C2)=C(N)N1` (stereo not given), the Potency is reported as “inactive”. With `CCOC(=O)/C=C/C(=O)O` the Potency was “inactive”. For `Cc1ccsc1/C=C/C1=NCCCN1C`, the Potency was “inactive”. In the case of `COc1cccc(-c2ccc(/C=C\CN3CCCCCC3)cc2Cl)c1`, the Potency is reported as 40.6 µM (active). With `CC1CC(C)C(=O)C1=O` (stereo not given) the Potency was “inactive”. For `CN(C)CCc1c[nH]c2ccc(C[C@H]3COC(=O)N3)cc12`, the Potency was “inactive”. In the case of `C[C@H]1O[C@H](O[C@H]2[C@H](O)[C@@H](O)[C@@H](O[C@H]3[C@H](O)[C@@H](O)[C@H](O)O[C@@H]3CO)O[C@@H]2CO)[C@H](O)[C@@H](O)[C@@H]1N[C@H]1C=C(CO)[C@@H](O)[C@H](O)[C@H]1O`, the Potency is reported as “inactive”.
